The source of these data is PubChem BioAssay (EPA / NIEHS).

Values joined by “and” are separate entries in the source; they are usually repeats but may differ in a detail not shown here. Equal values may be shown once. More than one record can exist for a structure, and the calls need not agree. Active and inactive are the calls of the source. The calls were made as follows: active = hit-call score of the fitted dose curve at least 0.9, where 1 is the maximum; inactive = score below 0.9.

Read-out in this experiment: Monokine induced gamma interferon (MIG), CXCL9 (gene 4283)
The experiment can be described thus: BSK_SAg_MIG: BioMAP Diversity Plus: SAg Assay for Monokine induced gamma interferon (MIG) Biomarker Activity (AID 2283092). The conditions noted are these: primary human HUVEC with PBMC; actives raise or lower the signal. On the procedure: BSK_SAg is a cell-based, multiplexed-readout assay that uses umbilical vein endothelium and peripheral blood mononuclear cells, a human vascular primary cell co-culture, with measurements taken at 24 hours after chemical dosing in a 96-well plate.BSK_SAg_MIG is an assay component measured in the BSK_SAg assay. It measures MIG antibody related to regulation of gene expression using ELISA technology.Data from the assay component BSK_SAg_MIG was analyzed into 1 assay endpoint. This assay endpoint, BSK_SAg_MIG, was analyzed with bidirectional fitting relative to DMSO as the negative control and baseline of activity. Using a type of binding reporter, gain or loss-of-signal activity can be used to understand changes in the signaling as they relate to the gene CXCL9. Furthermore, this assay endpoint can be referred to as a primary readout, because this assay has produced multiple assay endpoints where this one serves a signaling function. To generalize the intended target to other relatable targets, this assay endpoint is annotated to the cytokine intended target family, where the subfamily is chemotactic factor.
The levels of cell surface (or secreted, indicated by the prefix "s") biomarker endpoints were measured by ELISA. Overt cytotoxicity to cells in confluent adherent cultures (all systems other than the BT system) was assessed by measuring total protein levels using sulforhodamine B (SRB) staining in parallel cultures at the time of biomarker measurements, indicated as SRB endpoints. For proliferation assays for adherent cell types, individual cell types are cultured at sub-confluence and relative cell numbers quantified by SRB staining at time points optimized for each system (48 h: 3C and CASM3C systems; 72 h: BT and HDF3CGF systems; 96 h: SAg system). SRB was performed by staining cells with 0.1% SRB after fixation with 10% TCA and reading wells at 560 nm.Viability and proliferation of PBMC (T cells) was quantified by Alamar Blue reduction for the SAg and BT systems. For PBMC viability (referred to as PBMC Cytotoxicity within the assay endpoint names), cells were plated (75,000/well in a 96-well plate) and then chemical samples added for 1 h before addition of activators, SEB and TSST-1 (20 ng/mL final concentration each). Cells were incubated for 90 h. Then, Alamar Blue (20 uL/well) (Invitrogen, Cat DAL1100) was added for 6 h, and the plates were read with a fluorescence microplate reader at 546/580 nm (excitation/emission). For PBMC proliferation, cells were plated and activated as above but incubated for only 16 h prior to addition of Alamar Blue. Plates were read after 6 h.
Take `OC1CCC(C2CCCCC2)CC1` (stereo not given): the result was inactive.

Take `CC1=C(/C=C/C(C)=C/C=C/C(C)=C/C(=O)O)C(C)(C)CCC1`: the AC50 was 36.5 µM (active). As to `C#C[C@]1(O)CC[C@H]2[C@@H]3CCC4=CC(=O)CC[C@@H]4[C@H]3CC[C@@]21C`, the result was inactive. As to `OCCC(F)(F)C(F)(F)C(F)(F)C(F)(F)C(F)(F)C(F)(F)F`, the result was inactive and the AC50 was 53.2 µM (active). Take `NC(=O)N1C(=O)C(C(=O)c2cc(Cl)cs2)c2cc(F)c(Cl)cc21` (stereo not given): the result was inactive.

Regarding `CCCCCCCCC(=O)O`, the result was inactive.

For `C[C@@H]1C[C@H]2[C@@H]3CCC4=CC(=O)C=C[C@]4(C)[C@@]3(F)[C@@H](O)C[C@]2(C)[C@@]1(O)C(=O)COP(=O)(O)O`, the result was inactive. For `c1ccc2c(c1)ccc1ccccc12`, the outcome was inactive. With `O=C(OCCOCCOC(=O)c1ccccc1)c1ccccc1`, the outcome was inactive.

For the compound `C=C(C)C(=O)OCCC(F)(F)C(F)(F)C(F)(F)C(F)(F)C(F)(F)C(F)(F)F`, the result was inactive. In the case of `CCc1nn(C2CCCCC2)c2cc(C3(C#N)CCC(C(=O)O)CC3)ccc12` (stereo not given), the AC50 is 28 µM (active). Consider `CCCCCCCCCCCCCC[N+](C)(C)C`, for which the AC50 is 7.11 µM (active). Take `NCC(F)(F)C(F)(F)C(F)(F)C(F)(F)C(F)(F)C(F)(F)C(F)(F)F`: the outcome was inactive. As for `CCCCCCC(=O)O`, the outcome was inactive. Consider `OC1CCCCC1`, for which the result was inactive.

In the case of `CC(=O)CC(C)(C)O`, the outcome was inactive. With `CC(O)CO` (stereo not given), the outcome was inactive. For the compound `c1ccc2cc3c(ccc4ccccc43)cc2c1`, the result was inactive. On to `CC(C)CCCCCCOC(=O)CCCCC(=O)OCCCCCCC(C)C`, for which the outcome was inactive. `O=c1c(-c2ccc(O)cc2)coc2cc(O)ccc12`: the result was inactive. Turning to `CC(C)(C)c1ccc(O)c(C(C)(C)C)c1`, the AC50 was 28.7 µM (active). For `CN(C)C=O`, the result was inactive. For `CCCOc1sc(C(=O)N2CCC(c3cc(CN)ccc3F)CC2)c(C)c1Br`, the AC50 was 11.9 µM (active). Regarding `CC(=O)NC1(c2cccc(F)c2)CCN(CC[C@@]2(c3ccc(Cl)c(Cl)c3)CN(c3ccccc3)C(=O)CO2)CC1`, the outcome was inactive. Regarding `CCN(CC)CCNc1ccc(CNC=O)c2sc3ccc(OC)cc3c(=O)c12`, the AC50 is 36.4 µM (active).

For the compound `O=[N+]([O-])c1ccc(O)cc1`, the result was inactive. For the compound `Cc1oc(-c2ccccc2)nc1CCOc1ccc(C[C@H](Nc2ccccc2C(=O)c2ccccc2)C(=O)O)cc1`, the AC50 is 38.9 µM (active). Still for that read-out and setting: the result for `O=C(O)Cc1cc(I)c(Oc2cc(I)c(O)c(I)c2)c(I)c1` reads 23.6 µM (active). For the compound `CCCCCCCCCCCCCCCS(=O)(=O)Oc1ccccc1`, the result was inactive. For `CC[C@H](C)[C@@H](C(=O)O)n1sc2ccccc2c1=O`, the result was inactive. For `ClC1=C(Cl)C(Cl)(Cl)C(Cl)=C1Cl`, the AC50 was 13.8 µM (active). As to `Oc1cccc(O)c1`, the result was inactive.

In the case of `CCCCCCCCOC(=O)CCCCCCCCC(=O)OCCCCCCCC`, the result was inactive.

As for `CCCCCCCC(=O)O`, the outcome was inactive. Take `FC(F)(I)C(F)(F)C(F)(F)C(F)(F)C(F)(F)C(F)(F)I`: the concentration at half-maximal activity (AC50) is 54.9 µM (active) [middle of 5 runs].

With `COC(=O)CCCCC(=O)OC`, the result was inactive. In the case of `OCCC(F)(F)C(F)(F)C(F)(F)C(F)(F)C(F)(F)C(F)(F)C(F)(F)C(F)(F)F`, the outcome was inactive; the half-maximal activity concentration (AC50) was 46.3 µM (active) and 43.8 µM (active). On to `CN1CCC[C@H]1c1cccnc1`, for which the result was inactive.
